Test results reported in PubChem BioAssay (NCATS).
Several values for one entry are separate records, joined by “and”; a condition that tells them apart may be missing. Equal values may be shown once. Inconclusive results are not listed. Entries that show only a call come without a potency. Unmarked numbers belong to inactive results. Activity calls are given as the source filed them. Calls follow the shape of the dose curve; as a rule, active = well fitted cell-killing curve with a large enough effect; inconclusive = small, poorly fitted or top-dose-only effect, or effect the other way; inactive = no such curve, though single readings can be large or run the other way.

Assay: Viability qHTS for spleen associated tyrosine kinase inhibitor (SYKi) naive MV4-11 cells (AID 1963823); also: nearly all actives have a fitted effect of over 40% in size
Settings: MV4-11 AML viability, CellTiter-Glo luminescence, 72 h; series mostly up to 45 µM
Summary of the method: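 qHTS, SYK inhibitor-naive MV4-11; 500 cells/well; 72 hr compound exposure, 37 C; CellTiter-Glo added, 10 min RT; luminescence read.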
Potency is read from the fitted curve at half-maximal effect.

Row | SMILES | Potency | viability (% of control)
1 | C=CC1(C)C=C2CC[C@H]3[C@@](C)(C(=O)O)CCC[C@]3(C)C2CC1 (some centres undefined) | 1.61 µM (active) | 
2 | O=C(O)c1c[nH]c2c(ccc3ccccc32)c1=O | 23.1 µM (active) | 
3 | C=CC1(C)CC(OC(=O)C(=C)C(O)COC(C)=O)C(C(=C)C(=O)OC)C(O)C1C(=C)CO (centres undefined) | 8.93 µM (active) | 
4 | CC1(C)CCC2(C(=O)OC3OC(COC4OC(CO)C(O)C(O)C4O)C(O)C(O)C3O)CCC3(C)C(=CCC4C5(C)CCC(OC6OCC(O)C(O)C6O)C(C)(C)C5CCC43C)C2C1O (centres undefined) |  | 56.1% [at 9.25 µM]
5 | C/C=C/C=C/C=C/C(=O)O[C@@H]1C=C(CO)[C@](O)(CO)[C@@]2(C)CCCC(C)(C)[C@H]12 | 16.1 µM (active) | 
6 | O=S(=O)(O)c1ccc(Nc2ncnc3c2ncn3[C@@H]2O[C@H](CO)[C@@H](O)[C@H]2O)cc1 | inactive | 
7 | CC(C)(O)C1CC=C(C(=O)OC[C@H]2O[C@@H](Oc3cc(C(=O)O)cc(O)c3O)[C@H](O)[C@@H](O)[C@@H]2O)CC1 (some centres undefined) | inactive | 
8 | C=C1C(=O)O[C@@H]2/C=C(\C)CC/C=C(\C(=O)O[C@@H]3O[C@H](CO)[C@@H](O)[C@H](O)[C@H]3O)CC[C@@H]12 | inactive | 
9 | C[C@@H]1C[C@@H](O)[C@@]23CO[C@@H](O)[C@@H]2CCC[C@@H]3[C@@]12C[C@@H](c1ccoc1)OC2=O | inactive | 
10 | Cc1ccc2nc(NC(=O)CSc3nc4c(c(=O)n3-c3ccc(F)cc3)SCC4)sc2c1 | inactive | 
11 | Cc1c(C(=O)NCc2cccnc2)nn(-c2ccc(Cl)cc2Cl)c1-c1ccc(Cl)cc1 | inactive | 
12 | CC[C@H]1OC(=O)[C@H](C)[C@@H](O[C@H]2C[C@@](C)(OC)[C@@H](O)[C@H](C)O2)C(C)[C@@H](O[C@@H]2O[C@H](C)C[C@H](N(C)C)[C@H]2O)[C@](C)(O)C[C@@H](C)CN(C)[C@H](C)[C@@H](O)[C@]1(C)O (some centres undefined) | inactive | 
13 | CC1OC(OC2C(OC(=O)[C@]34CCC(C)(C)C[C@H]3C3=CCC5[C@@]6(C)CC[C@H](OC7OC(C(=O)O)C(O)C(O)C7O)C(C)(C)C6CC[C@@]5(C)[C@]3(C)CC4O)OC(CO)C2O)C(O)C(O)C1OC1OCC(O)C(O)C1O (some centres undefined) |  | 70.8% [at 9.25 µM]
14 | COc1ccc(C2=CC(=O)OC2Cc2ccc(O)cc2)c(O)c1 (centres undefined) | inactive | 
15 | Nc1c(S(=O)(=O)c2ccccc2)c2nc3ccccc3nc2n1-c1ccc(F)cc1 | inactive | 
16 | CC(NC(=O)[C@H](Cc1ccccc1)NC(=O)OCc1ccccc1)C(=O)CF (some centres undefined) | inactive | 
17 | CC1CC=C2C1CC1(O)C(=O)CC2(C)C1(C)CO (centres undefined) | inactive | 
18 | COc1ccc(-c2c(C)c(C(=O)NN3CCCCC3)nn2-c2ccc(Cl)cc2Cl)cc1 | 16.4 µM (active) | 
19 | CC(=O)O[C@H]1C[C@@](O)(C(C)C)C2[C@@H](OC(=O)c3ccc(O)cc3)C[C@@]3(C)O[C@H]3C[C@]21C (some centres undefined) | inactive | 
20 | O=C(O)CCc1ccc(NCc2cccc3c2CCCN3CCOc2ccccc2)cc1F | inactive | 
21 | NC1CCCN(c2c(/C=C3\SC(=O)NC3=O)cccc2-c2ccccc2)C1 (centres undefined) | 2.06 µM (active) and 3.72 µM (active) | 
22 | CCOc1ccc(-c2ccc(Cn3c(CC(C)(C)C(=O)O)c(SC(C)(C)C)c4cc(OCc5ccc(C)cn5)ccc43)cc2)cn1 | inactive | 
23 | C/C(=C\CCC(C)C1=CCC2(C)OC3=C(CC12)C(=O)C(O)CC3)CO (centres undefined) | inactive | 
24 | CC1(C)C(=O)N2c3ccccc3[C@]3(CC(n4cnc5ccccc5c4=O)C(=O)O3)[C@H]2N1O (some centres undefined) | inactive | 
25 | CC(C)Oc1ccc(-c2nc(-c3cccc4c3CCC4NCCC(=O)O)no2)cc1C#N (centres undefined) | inactive | 
26 | CCc1c(-c2ccccc2)c(-c2ccccc2)nn1-c1ccccc1-c1cccc(OCC(=O)O)c1 | inactive | 
27 | C/C=C/C=C/C=C/C(=O)OC1C=C2C(O)OC(=O)[C@]2(O)[C@@]2(C)CCCC(C)(C)[C@H]12 (some centres undefined) | 6.32 µM (active) | 
28 | C/C=C(/C)C(=O)OC1C(OC(C)=O)C23C(O)OC4(CCC5C6(C)CCC(OC7OC(C(=O)O)C(O)C(OC8OC(CO)C(O)C(O)C8OC8OC(C)C(O)C(O)C8OC8OCC(O)C(O)C8O)C7OC7OC(CO)C(O)C(O)C7O)C(C)(C)C6CCC5(C)C4(C)CC2OC(C)=O)C3CC1(C)C (centres undefined) |  | 43.2% [at 9.25 µM]
29 | CC[C@H](C)[C@@H]([C@@H](CC(=O)N1CCC[C@H]1[C@H](OC)[C@@H](C)C(=O)N[C@@H](Cc1ccccc1)c1nccs1)OC)N(C)C(=O)[C@@H](NC(=O)[C@H](C(C)C)N(C)C)C(C)C | inactive | 
